Three molecules from PubChem BioAssay (EPA / NIEHS) can be followed below.

“And” between values parts separate entries of the source, which are not always exact repeats. Identical values can stand only once. A structure can be active in one record and inactive in another. The source made the active and inactive calls. The calls were made as follows: active = hit-call score of the fitted dose curve at least 0.9, where 1 is the maximum; inactive = score below 0.9.

Read-out in test [1]: Transforming growth factor beta 1 (TGFb1), TGFB1 (gene 7040)
As to the kind of experiment: BSK_KF3CT_TGFb1: BioMAP Diversity Plus: KF3CT Assay for Transforming growth factor beta 1 (TGFb1) Biomarker Activity (AID 2283072). The conditions noted are these: primary human keratinocytes with fibroblasts; actives raise or lower the signal. Summed up:
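Primary human skin cells (keratinocytes, foreskin fibroblasts) were co-cultured, exposed to test chemical and sampled at 24 h. TGF-b1 levels were measured by ELISA and fitted bidirectionally relative to DMSO.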

Read-out in test [2]: C-C motif chemokine 2 (Homo sapiens) (UniProt P13500)
The test is described as follows: BSK_KF3CT_MCP1: BioMAP Diversity Plus: KF3CT Assay for Monocyte Chemoattractant Protein 1 (MCP1/CCL2) Biomarker Activity (AID 2283073). The conditions noted are these: primary human keratinocytes with fibroblasts; actives raise or lower the signal. Summed up: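 Biomarker MCP-1 is measured by ELISA in primary human keratinocytes co-cultured with foreskin fibroblasts, 24 h after chemical treatment; DMSO serves as the negative control and activity baseline.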

Read-out in test [3]: Matrix Metallopeptidase 9 (MMP9), MMP9 (gene 4318)
As to the kind of experiment: BSK_KF3CT_MMP9: BioMAP Diversity Plus: KF3CT Assay for Matrix Metallopeptidase 9 (MMP9) Biomarker Activity (AID 2283074).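 As to AC50: MMP9 protein level quantified by ELISA in the co-culture.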 Particulars: primary human keratinocytes with fibroblasts; actives raise or lower the signal. Summed up: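 Human keratinocyte/foreskin fibroblast co-culture; compound added; 24 h; MMP-9 by ELISA; bidirectional fit vs DMSO baseline.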

Read-out in test [4]: urokinase plasminogen activator (uPA), PLAU (gene 5328)
The test is described as follows: BSK_KF3CT_uPA: BioMAP Diversity Plus: KF3CT Assay for urokinase plasminogen activator (uPA) Biomarker Activity (AID 2283075). The conditions noted are these: primary human keratinocytes with fibroblasts; actives raise or lower the signal. Summed up: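 ELISA readout of uPA, analyzed for signal gain or loss relative to DMSO, from a human primary keratinocyte–foreskin fibroblast co-culture measured 24 h after chemical treatment.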

Read-out in test [5]: CD40, CD40 (gene 958)
The test is described as follows: BSK_LPS_CD40: BioMAP Diversity Plus: LPS Assay for CD40 Biomarker Activity (AID 2283076). Particulars: primary human HUVEC with PBMC; actives raise or lower the signal. Summed up: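 Using a multiplexed primary human co-culture (umbilical vein endothelium plus PBMC), CD40 was read by ELISA 24 h after dosing, with cytotoxicity tracked by sulforhodamine B staining of parallel cultures and activity fitted bidirectionally versus DMSO.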

Read-out in test [6]: E-selectin (Homo sapiens) (UniProt P16581)
As to the kind of experiment: BSK_LPS_Eselectin: BioMAP Diversity Plus: LPS Assay for Eselectin Biomarker Activity (AID 2283077). The conditions noted are these: primary human HUVEC with PBMC; actives raise or lower the signal. Summed up:
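Dose chemical onto LPS-driven HUVEC/PBMC co-culture; after 24 h, run ELISA for E-selectin; fit up- and down-going responses relative to DMSO control.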

Read-out in test [7]: Interleukin-8 (IL8), CXCL8 (gene 3576)
The test is described as follows: BSK_LPS_IL8: BioMAP Diversity Plus: LPS Assay for Interleukin-8 (IL8) Biomarker Activity (AID 2283078). The conditions noted are these: primary human HUVEC with PBMC; actives raise or lower the signal. Summed up:
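In this LPS system, chemical-treated human umbilical vein endothelium/PBMC co-cultures were harvested at 24 h for IL-8 ELISA.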

Test [8] can be described thus: BSK_LPS_SRB: Viability Assessment in the BioMAP Diversity Plus: LPS Assay (AID 2283079).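 Also: total protein by sulforhodamine B absorbance as a cytotoxicity measure; measured one day after compound addition; fitted in both directions against DMSO so loss or gain of signal counts.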 Particulars: primary human HUVEC with PBMC. Summed up:
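Cytotoxicity endpoint in human endothelial–PBMC co-culture: 24 h exposure, then SRB (0.1%) staining, 560 nm read.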

Read-out in test [9]: Interleukin-1 alpha (IL1a), IL1A (gene 3552)
The test is described as follows: BSK_LPS_IL1a: BioMAP Diversity Plus: LPS Assay for Interleukin-1 alpha (IL1a) Biomarker Activity (AID 2283080). Particulars: primary human HUVEC with PBMC; actives raise or lower the signal. Summed up: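 Primary human HUVEC and PBMC co-culture stimulated with LPS is dosed and harvested at 24 h. Both increases and decreases in ELISA-measured IL-1a are scored relative to DMSO.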

Read-out in test [10]: Monocyte Chemoattractant Protein-1 (MCP1), CCL2 (gene 6347)
The test is described as follows: BSK_LPS_MCP1: BioMAP Diversity Plus: LPS Assay for Monocyte Chemoattractant Protein-1 (MCP1) Biomarker Activity (AID 2283081).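 As to AC50: secreted MCP-1 protein quantified by ELISA in culture supernatant.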 Particulars: primary human HUVEC with PBMC; actives raise or lower the signal. Summed up:
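Values derive from bidirectional fitting against DMSO of ELISA-measured MCP-1 in a human primary endothelial and mononuclear cell co-culture, 24 h after chemical addition under LPS activation.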

The nature of test [11]: BSK_LPS_PGE2: BioMAP Diversity Plus: LPS Assay for Prostaglandin E2 (PGE2) Biomarker Activity (AID 2283082).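 As to AC50: secreted prostaglandin E2 measured by ELISA in LPS-stimulated co-culture.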 Particulars: primary human HUVEC with PBMC; actives raise or lower the signal. Summed up: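 LPS-activated HUVEC/PBMC co-culture; cmpd dosed, 24 h; PGE2 by ELISA; bidirectional fit vs DMSO; SRB (0.1%, TCA-fixed, 560 nm) in parallel plates for overt cytotox.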
Read-out in test [12]: Macrophage colony-stimulating factor (MCSF), CSF1 (gene 1435)
The test is described as follows: BSK_LPS_MCSF: BioMAP Diversity Plus: LPS Assay for Macrophage colony-stimulating factor (MCSF) Biomarker Activity (AID 2283083). Particulars: primary human HUVEC with PBMC; actives raise or lower the signal. Summed up:
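Bidirectional fit versus DMSO of ELISA-measured M-CSF in co-cultured human umbilical vein endothelial cells and PBMC, sampled 24 h after dosing.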

Read-out in test [13]: Tissue Factor, F3 (gene 2152)
The test is described as follows: BSK_LPS_TissueFactor: BioMAP Diversity Plus: LPS Assay for Tissue Factor Biomarker Activity (AID 2283084). Particulars: primary human HUVEC with PBMC; actives raise or lower the signal. Summed up:
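Read-out: CD142 ELISA, 24 h. System: LPS-driven human endothelial/PBMC co-culture. Analysis: up- or down-signal fitted against DMSO.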

Read-out in test [14]: Tumor necrosis factor (Homo sapiens) (UniProt P01375)
The test is described as follows: BSK_LPS_TNFa: BioMAP Diversity Plus: LPS Assay for Tumour Necrosis Factor alpha (TNFa) Biomarker Activity (AID 2283085). The conditions noted are these: primary human HUVEC with PBMC; actives raise or lower the signal. Summed up: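 Read-out is ELISA of TNFa in primary human endothelial cell–PBMC co-cultures at 24 h after compound. Activity in either direction was fitted against DMSO.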

Read-out in test [15]: Vascular cell adhesion molecule 1 (VCAM1), VCAM1 (gene 7412)
As to the kind of experiment: BSK_LPS_VCAM1: BioMAP Diversity Plus: LPS Assay for Vascular cell adhesion molecule 1 (VCAM1) Biomarker Activity (AID 2283086). Particulars: primary human HUVEC with PBMC; actives raise or lower the signal. Summed up:
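HUVEC + PBMC co-culture, LPS system; compound 24 h; VCAM-1 by ELISA; bidirectional fit vs DMSO control; parallel SRB (0.1%, TCA-fixed, 560 nm) for cytotoxicity.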

Read-out in another test: CD38, CD38 (gene 952)
As to the kind of experiment: BSK_SAg_CD38: BioMAP Diversity Plus: SAg Assay for CD38 Biomarker Activity (AID 2283087). The conditions noted are these: primary human HUVEC with PBMC; actives raise or lower the signal. Summed up:
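Human HUVEC plus PBMC co-culture stimulated with superantigen; CD38 measured by ELISA 24 h after chemical dosing. Fluorescence read-out, bidirectional fit against DMSO; cytotoxicity tracked in parallel by SRB and Alamar Blue.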

Read-out in test [16]: CD40, CD40 (gene 958)
As to the kind of experiment: BSK_SAg_CD40: BioMAP Diversity Plus: SAg Assay for CD40 Biomarker Activity (AID 2283088). The conditions noted are these: primary human HUVEC with PBMC; actives raise or lower the signal. Summed up: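 Endpoint derived by fitting increases or decreases versus DMSO controls. CD40 is detected by fluorescence ELISA in a human vascular co-culture of endothelium and PBMC at 24 h.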

Read-out in the next test: CD69, CD69 (gene 969)
As to the kind of experiment: BSK_SAg_CD69: BioMAP Diversity Plus: SAg Assay for CD69 Biomarker Activity (AID 2283089).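 As to AC50: cell surface CD69 protein quantified by ELISA with fluorescence detection.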 The conditions noted are these: primary human HUVEC with PBMC; actives raise or lower the signal. Summed up: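 ELISA, fluorescence read-out: CD69 on human umbilical vein endothelial cell + PBMC co-culture, 24 h post-dosing. Gain or loss of signal fitted bidirectionally against DMSO baseline.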

Read-out in test [17]: Monocyte Chemoattractant Protein-1 (MCP1), CCL2 (gene 6347)
As to the kind of experiment: BSK_SAg_MCP1: BioMAP Diversity Plus: SAg Assay for Monocyte Chemoattractant Protein-1 (MCP1) Biomarker Activity (AID 2283090). The conditions noted are these: primary human HUVEC with PBMC; actives raise or lower the signal. Summed up: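 MCP-1 levels in the endothelial–PBMC SAg co-culture were quantified by ELISA at 24 h post-dosing; both increases and decreases versus DMSO scored. Cytotoxicity monitored by SRB total protein in parallel cultures.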

Read-out in test [18]: E-selectin (Homo sapiens) (UniProt P16581)
The test is described as follows: BSK_SAg_Eselectin: BioMAP Diversity Plus: SAg Assay for Eselectin Biomarker Activity (AID 2283091). The conditions noted are these: primary human HUVEC with PBMC; actives raise or lower the signal. Summed up:
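Endpoint values derive from bidirectional fitting relative to DMSO, using ELISA-measured E-selectin in a human vascular co-culture (umbilical vein endothelium plus PBMC) sampled 24 h after dosing.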

Chain of E-selectin (Homo sapiens) (P16581 whole entry, looked up): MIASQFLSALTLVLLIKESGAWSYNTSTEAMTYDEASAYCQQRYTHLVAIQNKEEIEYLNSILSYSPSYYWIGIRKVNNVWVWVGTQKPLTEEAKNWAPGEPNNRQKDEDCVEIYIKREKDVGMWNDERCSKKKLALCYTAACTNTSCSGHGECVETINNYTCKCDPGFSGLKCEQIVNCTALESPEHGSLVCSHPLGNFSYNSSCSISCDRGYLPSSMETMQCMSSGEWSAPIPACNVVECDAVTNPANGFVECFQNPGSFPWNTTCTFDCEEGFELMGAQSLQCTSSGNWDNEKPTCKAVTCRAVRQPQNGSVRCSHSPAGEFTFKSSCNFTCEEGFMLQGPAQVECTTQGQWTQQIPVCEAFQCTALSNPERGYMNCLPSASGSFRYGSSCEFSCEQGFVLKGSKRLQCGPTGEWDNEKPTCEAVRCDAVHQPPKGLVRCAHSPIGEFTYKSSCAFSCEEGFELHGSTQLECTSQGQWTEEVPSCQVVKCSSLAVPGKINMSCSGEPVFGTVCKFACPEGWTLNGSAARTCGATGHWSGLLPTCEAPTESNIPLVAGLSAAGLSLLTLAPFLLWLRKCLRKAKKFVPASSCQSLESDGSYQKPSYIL
Chain of Tumor necrosis factor (Homo sapiens) (P01375 whole entry, looked up): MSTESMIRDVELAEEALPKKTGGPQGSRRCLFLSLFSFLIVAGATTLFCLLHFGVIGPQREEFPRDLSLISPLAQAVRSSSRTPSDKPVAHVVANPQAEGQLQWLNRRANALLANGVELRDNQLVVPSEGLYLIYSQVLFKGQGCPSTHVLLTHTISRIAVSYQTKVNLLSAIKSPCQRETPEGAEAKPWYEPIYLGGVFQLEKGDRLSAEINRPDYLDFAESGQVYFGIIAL

What is called AC50 is the concentration at which the activity in the assay is half-maximal. `NC(=O)N1C(=O)C(C(=O)c2cc(Cl)cs2)c2cc(F)c(Cl)cc21` (stereo not drawn): the AC50 in test [1] was 7.48 µM (active); in test [3], 4.33 µM (active); in test [4] it was 12.5 µM (active); with CD40, CD40 (gene 958) [5] it was 17.7 µM (active); in [6], 1.47 µM (active); in test [8] it was 20 µM (active). Moreover, the AC50 was 20 µM (active) in [9]; 5.47 µM (active) in test [10]; 345 nM (active) in test [11]; 11.1 µM (active) in [13]; 24.9 µM (active) with CD38, CD38 (gene 952); 16.4 µM (active) with CD40, CD40 (gene 958) [16]. The AC50 with CD69, CD69 (gene 969) was 20 µM (active); in test [17] it was 5.4 µM (active); in test [18], 8.61 µM (active). Besides, the outcome in test [2], in test [7], in [12], in test [14] and in [15] was inactive.
For the molecule `C[C@@H]1C[C@H]2[C@@H]3CCC4=CC(=O)C=C[C@]4(C)[C@@]3(F)[C@@H](O)C[C@]2(C)[C@@]1(O)C(=O)COP(=O)(O)O`, the outcome in test [1] is “inactive”; in test [2], “inactive”; in test [3], “inactive”; in [4], “inactive”; with CD40, CD40 (gene 958) [5], “inactive”; in test [6], “inactive”. The outcome in test [8], in test [9], in test [10], in test [11], in test [12] and in test [13] was inactive. Further, the outcome in test [15] is “inactive”; with CD38, CD38 (gene 952), “inactive”; in the test with CD40, CD40 (gene 958) [16], “inactive”; with CD69, CD69 (gene 969), “inactive”; in test [17], “inactive”. For the same molecule, the AC50 in test [11] is 9.37 µM (active) and 3.63 µM (active); in [14], 4.47 µM (active) and 3.6 µM (active) and 5.06 µM (active); with CD40, CD40 (gene 958) [16] it was 2.65 µM (active).
With `c1ccc2cc3c(ccc4ccccc43)cc2c1`, the outcome in test [1] is “inactive”; in [2], “inactive”; in [3], “inactive”; in [4], “inactive”; in the test with CD40, CD40 (gene 958) [5], “inactive”; in [6] it was “inactive”. In addition, the result in [8], in [9], in test [10], in test [11], in [12] and in test [14] was inactive. The outcome was “inactive” in test [15]; “inactive” with CD38, CD38 (gene 952); “inactive” with CD40, CD40 (gene 958) [16]; “inactive” with CD69, CD69 (gene 969); “inactive” in test [17]. Further, the AC50 in test [13] was 0.587 µM (active).
